Assay [1] can be described thus: A CellTox Green Cytotoxicity Assay to monitor cytotoxicity in HEK293 cells - 32 hour (AID 1224881). Note: nearly all actives have a fitted effect of over 40% in size. The method in brief: (§1)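 Fluorescence intensity, read at 0, 8, 16, 24, 32 and 40 h of compound treatment, reflected dye binding to DNA of dead HEK293 cells; compounds (23 nL, DMSO) were added 5 h after plating cells with reagent.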
Assay [2] is described as follows: A CellTox Green Cytotoxicity Assay to monitor cytotoxicity in HepG2 cells - 0 hour (AID 1224882). Note: nearly all actives have a fitted effect of over 35% in size. The method in brief:
(§2)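 Using 1536-well format, dye-containing HepG2 suspension was seeded, allowed 5 h at 37 C/5% CO2, dosed by pintool with compounds, positive and negative controls, and imaged for fluorescence across 40 h.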

A short description of assay [3]: A CellTox Green Cytotoxicity Assay to monitor cytotoxicity in HepG2 cells - 32 hour (AID 1224883). Note: nearly all actives have a fitted effect of over 50% in size. The method in brief: as §2
Assay [4] in a line: A CellTox Green Cytotoxicity Assay to monitor cytotoxicity in HEK293 cells - 8 hour (AID 1224884). Note: nearly all actives have a fitted effect of over 35% in size. In outline: as §1
The nature of assay [5]: qHTS RealTime-Glo MT Cell Viability Assay in HepG2 cells - 16 hour (AID 1224885). Note: nearly all actives have a fitted effect of over 50% in size. In outline:
(§3)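 Real-time, nonlytic viability: 600 HepG2 cells/well mixed with NanoLuc enzyme plus prosubstrate; 5 h settle, compound (DMSO) added by pintool; luminescence monitored over 40 h at 37 C.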
Background: qHTS replaces the single test concentration by a dilution series.

Assay [6] can be described thus: qHTS RealTime-Glo MT Cell Viability Assay in HEK293 cells - 24 hour (AID 1224886). Note: top concentration of the series differs between compounds; nearly all actives have a fitted effect of over 50% in size. In outline:
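Cells + reagent dispensed (600 cells/well, HEK293) → 5 h at 37 C/5% CO2 → 23 nL compound in DMSO pinned → 40 h at 37 C → luminescence read at 0, 8, 16, 24, 32, 40 h.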

A short description of assay [7]: qHTS RealTime-Glo MT Cell Viability Assay in HEK293 cells - 8 hour (AID 1224887). Note: top concentration of the series differs between compounds; nearly all actives have a fitted effect of over 50% in size. The method in brief:
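Viable HEK293 cells reduce a cell-permeant prosubstrate; the product diffuses out and is consumed by NanoLuc in the medium to give light. Compounds went in after a 5 h incubation and plates were read over the treatment course.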

A short description of assay [8]: A CellTox Green Cytotoxicity Assay to monitor cytotoxicity in HEK293 cells - 16 hour (AID 1224888). Note: nearly all actives have a fitted effect of over 35% in size. The method in brief: as §1
A short description of assay [9]: qHTS RealTime-Glo MT Cell Viability Assay in HepG2 cells - 0 hour (AID 1224889). Note: nearly all actives have a fitted effect of over 50% in size. The method in brief:
as §3

Assay [10] is described as follows: A CellTox Green Cytotoxicity Assay to monitor cytotoxicity in HepG2 cells - 8 hour (AID 1224890). Note: nearly all actives have a fitted effect of over 45% in size. In outline:
as §2

A short description of assay [11]: qHTS assay to identify small molecule antagonists of the estrogen receptor alpha (ER-alpha) signaling pathway using the BG1 cell line in the presence of 0.1 nM 17-beta-estradiol - cell viability counter screen (AID 1259241). Note: nearly all actives have a fitted effect of over 40% in size. In outline: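 Cytotoxicity counter-screen: live-cell protease activity measured by fluorescence (30 min reagent step) in the same wells. Cells were VM7Luc4E2 with endogenous ER-alpha and ERE-driven luciferase, treated 22 hr at 37C alongside 0.1 nM 17beta-estradiol final.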

Assay [12] is described as follows: qHTS assay to identify small molecule antagonists of the androgen receptor (AR) signaling pathway using the MDA cell line in the presence of 0.5 nM R1881 - cell viability counter screen (AID 1259242). Note: nearly all actives have a fitted effect of over 45% in size. The method in brief: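 Viability of MDA-kb2 cells was multiplexed with the luciferase AR readout; after 16 hr with compounds and R1881 at 0.5 nM final, CellTiter-Fluor fluorescence was recorded.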

Assay [13] addresses Estrogen receptor (Homo sapiens) (UniProt P03372). In words: qHTS assay to identify small molecule antagonists of the estrogen receptor alpha (ER-alpha) signaling pathway using the BG1 cell line in the presence of 0.1 nM 17-beta-estradiol (AID 1259244). Note: nearly all actives have a fitted effect of over 50% in size. In outline:
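Estradiol at 0.1 nM (final) stimulates the endogenous ER-alpha of VM7Luc4E2 cells carrying an ERE-driven luciferase; compounds are co-incubated 22 h at 37C and luciferase output quantified by luminescence.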

The nature of assay [14]: qHTS assay to identify small molecule HDAC inhibitors (AID 1259364). Note: potency is the fitted concentration of half-maximal effect.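 Note: wild-type HCT-116 cells with endogenous class I/II HDAC activity; nearly all actives have a fitted effect of over 45% in size.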 In outline: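 Read-out: luminescence of HDAC-Glo I/II reagent, 30 min RT, reflecting class I/II deacetylase activity in whole HCT-116 cells pre-exposed 2 h to DMSO-dissolved compounds.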
Assay [15] is described as follows: qHTS assay to identify small molecule HDAC inhibitors - cell viability counter screen (AID 1259365). In outline:
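CellTiter-Glo luminescence (30 min, room temperature) reported viability after a 2 h compound exposure at 37 C. Cells: wild-type HCT-116, 1,500 per well, seeded the night before.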

A short description of assay [16]: qHTS assay to identify small molecule agonists of the sonic hedgehog signaling (Shh) pathway - cell viability counter screen (AID 1259366). Note: nearly all actives have a fitted effect of over 50% in size. In outline: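 Cytotoxicity counter screen: CellTiter-Fluor reagent added after 23 h compound exposure, then 1 h at 37C and fluorescence read. Cells were 3T3 Gli1-Luc, seeded 2,000 per well and dosed 4 h post-plating.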
A short description of assay [17]: qHTS assay to identify small molecule antagonists of the sonic hedgehog signaling (Shh) pathway - cell viability counter screen (AID 1259367). Note: nearly all actives have a fitted effect of over 55% in size. The method in brief:
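Seed 3T3 Gli1-Luc cells at 2,000 per well; incubate 4 hr; add compound in DMSO, then conditioned medium; incubate at 37C with 5% CO2; add CellTiter-Fluor after 23 hr; read fluorescence 1 hr later.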

Assay [18] is described as follows: qHTS assay to identify small molecule agonists of the sonic hedgehog signaling (Shh) pathway (AID 1259368; calls by dose curve;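 note: NIH/3T3-derived 3T3Gli1-Luc cells carrying a stable Gli1-driven firefly luciferase reporter; series mostly up to about 92 µM; nearly all actives have a fitted effect of over 15% in size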). In outline:
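A Gli1 transcriptional response element controlled firefly luciferase in 3T3Gli1-Luc cells. Compounds and a positive control were added 4 hr after plating, and cells were incubated a further 24 hr at 37 C before luminescence detection.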

The nature of assay [19]: qHTS assay to identify small molecule phospholipidosis (PLD) inducers (AID 1259344; active = well fitted curve in the direction sought with a large enough effect; an effect the other way counts as inactive or inconclusive). The method in brief: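 Quantitative HTS in HepG2: compound plus LipidTOX Red dye for 24 h, paraformaldehyde fixation with Hoechst 33342, widefield high-content imaging; amiodarone as positive and DMSO as negative control.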

Inconclusive results are not listed. Activity calls are given as the source filed them. Unless noted, calls come from the whole dose curve; as a rule, active = well fitted curve in the direction sought with a large enough effect in the repeat runs; inconclusive = weak or mixed curves; inactive = no such curve, though single readings can be large; an effect the other way counts as inactive or inconclusive.

Chain of Estrogen receptor (Homo sapiens) (P03372 whole entry, looked up): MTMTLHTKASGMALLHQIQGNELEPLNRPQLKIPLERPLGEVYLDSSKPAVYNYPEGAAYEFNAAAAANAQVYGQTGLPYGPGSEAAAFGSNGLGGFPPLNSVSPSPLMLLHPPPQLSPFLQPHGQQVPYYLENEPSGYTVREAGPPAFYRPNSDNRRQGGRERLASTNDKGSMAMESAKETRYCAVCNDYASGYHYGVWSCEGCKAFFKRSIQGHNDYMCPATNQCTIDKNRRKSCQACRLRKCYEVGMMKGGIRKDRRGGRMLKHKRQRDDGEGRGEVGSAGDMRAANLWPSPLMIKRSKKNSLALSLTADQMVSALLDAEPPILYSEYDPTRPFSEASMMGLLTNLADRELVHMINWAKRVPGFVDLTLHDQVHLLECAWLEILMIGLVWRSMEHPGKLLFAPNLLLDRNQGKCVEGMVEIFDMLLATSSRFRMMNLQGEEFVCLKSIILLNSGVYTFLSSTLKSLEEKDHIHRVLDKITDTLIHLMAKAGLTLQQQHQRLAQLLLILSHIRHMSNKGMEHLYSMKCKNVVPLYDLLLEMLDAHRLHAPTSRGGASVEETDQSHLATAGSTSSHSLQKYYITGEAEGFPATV

Regarding `CON(C)C(=O)Nc1ccc(Cl)cc1`, the Potency result in assay [1], in [2], in assay [3], in assay [4], in assay [5] and in assay [6] was “inactive” each time. Moreover, the Potency result in assay [7], in assay [8], in [10], in assay [11], in assay [12] and in assay [13] was “inactive” in each case. In addition, the Potency entry in assay [15], in assay [16], in [17] and in [18] was “inactive” in each case. In addition, the outcome in [9] was inactive. In addition, the Potency in assay [14] is 27.3 µM (active).
`COC(=O)Cc1ccccc1`: the Potency entry in assay [1], in assay [2], in [3], in assay [4], in assay [5] and in assay [6] was “inactive” in each case. The Potency result in assay [7], in assay [8], in [10], in assay [11], in [12] and in [13] was “inactive” throughout. Also, the Potency entry in [14], in assay [15], in assay [16], in assay [17] and in [18] was “inactive” in each case. Besides, the compound was classed as inactive in assay [9].
Take `CCC(C)(C)O`: the Potency result in assay [1], in assay [2], in assay [3], in assay [4], in assay [5] and in assay [6] was “inactive” each time. Also, the Potency entry in assay [7], in assay [8], in [10], in assay [11], in [12] and in [13] was “inactive” each time. Further, the Potency entry in assay [14], in assay [15], in [16], in assay [17] and in assay [18] was “inactive” throughout. For the same compound, the compound was called inactive in assay [9].
For the compound `CCCCCCCCCCCCN(C)C`, the Potency result in assay [1], in [2], in [3], in [4], in [5] and in [6] was “inactive” in each case. Further, the Potency result in assay [7], in assay [8], in [10], in [11], in assay [12] and in assay [13] was “inactive” each time. Also, the Potency entry in [14], in assay [15], in assay [16], in assay [17] and in assay [18] was “inactive” in each case. In assay [9], the compound was classed as inactive.
On to `CCSCc1ccccc1OC(=O)NC`, for which the Potency result in assay [1], in [2], in assay [3], in assay [4], in [5] and in assay [6] was “inactive” throughout. In addition, the Potency result in [7], in [8], in [10], in assay [11], in assay [12] and in assay [13] was “inactive” throughout. For the same compound, the Potency entry in assay [14], in assay [15], in [16], in assay [17] and in assay [18] was “inactive” throughout. Moreover, in [9], the result was inactive.
For the compound `C1CS1`, the Potency entry in [1], in [2], in assay [3], in assay [4], in [5] and in assay [6] was “inactive” throughout. For the same compound, the Potency entry in assay [7], in [8], in [10], in assay [11], in [12] and in [13] was “inactive” each time. Further, the Potency entry in assay [14], in assay [15], in assay [16], in assay [17] and in assay [18] was “inactive” each time. Further, the outcome in [9] was inactive.
In the case of `NC(=O)CF`, the Potency result in assay [1], in assay [2], in assay [3], in assay [4], in assay [5] and in [6] was “inactive” each time. The Potency result in assay [7], in assay [8], in [10], in assay [11], in [12] and in assay [13] was “inactive” in each case. Further, the Potency entry in [14], in assay [15], in assay [16], in assay [17] and in assay [18] was “inactive” in each case. The result in assay [9] was inactive.
In the case of `CCOP(=O)(O)C(N)=O`, the Potency result in assay [1], in assay [2], in assay [3], in assay [4], in assay [5] and in assay [6] was “inactive” each time. Besides, the Potency result in assay [7], in assay [8], in assay [10], in [11], in assay [12] and in assay [13] was “inactive” in each case. Besides, the Potency result in assay [14], in assay [15], in assay [16], in assay [17] and in assay [18] was “inactive” throughout. The compound was classed as inactive in assay [9].
As for `C[N+](C)(C)CCOC(=O)C(O)(c1ccccc1)c1ccccc1`, the Potency entry in assay [1], in assay [2], in assay [3], in assay [4], in assay [5] and in assay [6] was “inactive” in each case. Further, the Potency result in assay [7], in assay [8], in assay [10], in assay [11], in assay [12] and in [14] was “inactive” in each case. The Potency entry in assay [15], in [16], in [17] and in assay [18] was “inactive” each time. Also, the compound was classed as inactive in [9] and in assay [19].
As to `Cc1ccc2c(C)cccc2c1`, the Potency result in assay [1], in assay [2], in assay [3], in assay [4], in assay [5] and in assay [6] was “inactive” in each case. Besides, the Potency result in assay [7], in assay [8], in assay [10], in assay [11], in [12] and in assay [13] was “inactive” each time. Moreover, the Potency result in [14], in [15], in assay [16], in assay [17] and in [18] was “inactive” in each case. For the same compound, the call in assay [9] was inactive.
For `O=C1CC[C@@]2(O)[C@H]3Cc4ccc(O)c5c4[C@@]2(CCN3CC2CC2)[C@H]1O5`, the Potency result in assay [1], in [2], in assay [3], in assay [4], in [5] and in assay [6] was “inactive” each time. In addition, the Potency entry in assay [7], in assay [8], in assay [10], in assay [11], in [12] and in assay [14] was “inactive” each time. The Potency result in assay [15], in assay [16], in assay [17] and in assay [18] was “inactive” each time. The result in assay [9] and in assay [19] was inactive.
For the compound `C[C@H]1[C@@H]2Cc3ccc(O)cc3[C@@]1(C)CCN2C`, the Potency result in assay [1], in assay [2], in [3], in assay [4], in assay [5] and in assay [6] was “inactive” each time. Besides, the Potency result in assay [7], in assay [8], in assay [10], in [11], in assay [12] and in assay [14] was “inactive” throughout. Moreover, the Potency result in assay [15], in [16], in [17] and in assay [18] was “inactive” in each case. Besides, the outcome in assay [9] and in [19] was inactive.
On to `CCOC(=O)C1OC1(C)c1ccccc1` (stereo unspecified), for which the Potency result in assay [1], in [2], in assay [3], in assay [4], in assay [5] and in assay [6] was “inactive” in each case. For the same compound, the Potency result in assay [7], in assay [8], in [10], in [11], in assay [12] and in assay [14] was “inactive” each time. The Potency entry in assay [15], in assay [16], in assay [17] and in assay [18] was “inactive” in each case. For the same compound, the compound was called inactive in assay [9].
`C[N+]1(CCC(C(N)=O)(c2ccccc2)c2ccccc2)CCCCC1`: the Potency result in assay [1], in [2], in [3], in assay [4], in assay [5] and in [6] was “inactive” each time. In addition, the Potency entry in assay [7], in assay [8], in assay [10], in [11], in assay [12] and in assay [14] was “inactive” in each case. The Potency entry in [15], in [16], in assay [17] and in assay [18] was “inactive” throughout. For the same compound, the result in assay [9] and in [19] was inactive.

The values above are taken from PubChem BioAssay (Tox21).
